# Source: PMC11006913
# Changes are numbered by the printed parent chain.
# What was measured:
# Experiment in all cases: PBM; 200 nM protein, PBS
# Details in all cases: dsDNA, one strand shown
# [1] = target: CRX (Homo sapiens, UniProt O43186 26-111)
# [2] = target: T1, SIX6 (Homo sapiens, UniProt O95475 114-200, L167I)
# T1 sequence: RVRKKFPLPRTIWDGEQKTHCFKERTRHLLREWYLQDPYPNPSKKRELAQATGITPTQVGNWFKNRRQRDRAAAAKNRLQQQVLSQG
# [3] = target: T2, SIX6 (Homo sapiens, UniProt O95475 114-200, L143V)
# T2 sequence: T1 sequence with L30V, I54L
# [4] = target: T3, SIX6 (Homo sapiens, UniProt O95475 114-200, H141N)
# T3 sequence: T1 sequence with H28N, I54L
# [5] = target: T4, SIX6 (Homo sapiens, UniProt O95475 114-200, T165P)
# T4 sequence: T1 sequence with T52P, I54L
# [6] = target: T5, SIX6 (Homo sapiens, UniProt O95475 114-200, L143I)
# T5 sequence: T1 sequence with L30I, I54L
# [7] = target: T6, SIX6 (Homo sapiens, UniProt O95475 114-200, T165G)
# T6 sequence: T1 sequence with T52G, I54L
# [8] = target: T7, SIX6 (Homo sapiens, UniProt O95475 114-200, T139Q)
# T7 sequence: T1 sequence with T26Q, I54L
# [9] = target: CRX (Homo sapiens, UniProt O43186 26-111, E42D)
# Chain of CRX (Homo sapiens, UniProt O43186 26-111, E42D) (O43186 26-111 E42D): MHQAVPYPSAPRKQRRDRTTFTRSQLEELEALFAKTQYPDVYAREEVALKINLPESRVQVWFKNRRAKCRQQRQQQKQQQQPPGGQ
# [10] = target: T8, SIX6 (Homo sapiens, UniProt O95475 114-200)
# T8 sequence: T1 sequence with I54L
# [11] = target: T9, SIX6 (Homo sapiens, UniProt O95475 114-200, L167M)
# T9 sequence: T1 sequence with I54M
# [12] = target: T10, SIX6 (Homo sapiens, UniProt O95475 114-200, L143M)
# T10 sequence: T1 sequence with L30M, I54L
# [13] = target: T11, SIX6 (Homo sapiens, UniProt O95475 114-200, T165A)
# T11 sequence: T1 sequence with T52A, I54L
# [14] = target: T12, SIX6 (Homo sapiens, UniProt O95475 114-200, L167V)
# T12 sequence: T1 sequence with I54V
# [15] = target: T13, SIX6 (Homo sapiens, UniProt O95475 114-200, T165I)
# T13 sequence: T1 sequence with T52I, I54L
# [16] = target: CRX (Homo sapiens, UniProt O43186 26-111, R41L)
# Chain of CRX (Homo sapiens, UniProt O43186 26-111, R41L) (O43186 26-111 R41L): as the sequence (O43186 26-111 E42D) above, with R16L, D17E counted along it
# [17] = target: HOXA7 (Homo sapiens, UniProt P31268 116-202)
# Chain of HOXA7 (Homo sapiens, UniProt P31268 116-202) (P31268 116-202): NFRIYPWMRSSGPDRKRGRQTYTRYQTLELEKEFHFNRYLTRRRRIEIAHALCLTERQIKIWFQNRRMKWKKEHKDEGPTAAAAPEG
# [18] = target: HOXA7 (Homo sapiens, UniProt P31268 116-202, W177C)
# Chain of HOXA7 (Homo sapiens, UniProt P31268 116-202, W177C) (P31268 116-202 W177C): as the sequence (P31268 116-202) above, with W62C counted along it
# [19] = target: HOXB9 (Homo sapiens, UniProt P17482 171-250, T197M)
# Chain of HOXB9 (Homo sapiens, UniProt P17482 171-250, T197M) (P17482 171-250 T197M): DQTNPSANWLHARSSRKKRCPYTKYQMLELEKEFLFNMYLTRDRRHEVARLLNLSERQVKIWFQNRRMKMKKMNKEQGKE
# [20] = target: ALX4 (Homo sapiens, UniProt Q9H161 200-286)
# Chain of ALX4 (Homo sapiens, UniProt Q9H161 200-286) (Q9H161 200-286): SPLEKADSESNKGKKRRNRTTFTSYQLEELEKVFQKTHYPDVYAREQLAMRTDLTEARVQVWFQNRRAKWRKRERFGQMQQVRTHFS
# [21] = target: ALX4 (Homo sapiens, UniProt Q9H161 200-286, Q225E)
# Chain of ALX4 (Homo sapiens, UniProt Q9H161 200-286, Q225E) (Q9H161 200-286 Q225E): as the sequence (Q9H161 200-286) above, with Q26E counted along it
# [22] = target: HOXA2 (Homo sapiens, UniProt O43364 129-215, R185T)
# Chain of HOXA2 (Homo sapiens, UniProt O43364 129-215, R185T) (O43364 129-215 R185T): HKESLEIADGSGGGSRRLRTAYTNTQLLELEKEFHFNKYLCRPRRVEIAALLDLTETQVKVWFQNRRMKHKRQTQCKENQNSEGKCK
# [23] = target: HOXB9 (Homo sapiens, UniProt P17482 171-250)
# Chain of HOXB9 (Homo sapiens, UniProt P17482 171-250) (P17482 171-250): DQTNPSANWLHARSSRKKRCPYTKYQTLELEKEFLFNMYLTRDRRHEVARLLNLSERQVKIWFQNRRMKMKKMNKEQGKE
# [24] = target: HOXA2 (Homo sapiens, UniProt O43364 129-215, R185K)
# Chain of HOXA2 (Homo sapiens, UniProt O43364 129-215, R185K) (O43364 129-215 R185K): as the sequence (O43364 129-215 R185T) above, with T57K counted along it
# [25] = target: HOXB9 (Homo sapiens, UniProt P17482 171-250, R186Q)
# Chain of HOXB9 (Homo sapiens, UniProt P17482 171-250, R186Q) (P17482 171-250 R186Q): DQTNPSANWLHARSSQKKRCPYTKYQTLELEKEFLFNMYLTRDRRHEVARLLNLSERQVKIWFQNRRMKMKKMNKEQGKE
# [26] = target: HOXA2 (Homo sapiens, UniProt O43364 129-215, Y150S)
# Chain of HOXA2 (Homo sapiens, UniProt O43364 129-215, Y150S) (O43364 129-215 Y150S): as the sequence (O43364 129-215 R185T) above, with Y22S, T57R counted along it
# [27] = target: HOXA2 (Homo sapiens, UniProt O43364 129-215)
# Chain of HOXA2 (Homo sapiens, UniProt O43364 129-215) (O43364 129-215): as the sequence (O43364 129-215 R185T) above, with T57R counted along it
# [28] = target: T14, PAX4 (Homo sapiens, UniProt O43316 9-242, R200K)
# T14 sequence: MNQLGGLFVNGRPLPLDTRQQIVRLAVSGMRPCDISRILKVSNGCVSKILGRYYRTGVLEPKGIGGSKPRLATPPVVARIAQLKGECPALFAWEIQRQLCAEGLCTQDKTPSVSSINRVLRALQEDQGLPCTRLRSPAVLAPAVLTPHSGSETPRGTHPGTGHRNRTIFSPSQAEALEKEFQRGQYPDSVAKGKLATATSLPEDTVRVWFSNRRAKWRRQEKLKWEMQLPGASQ
# [29] = target: T15, PAX4 (Homo sapiens, UniProt O43316 9-242)
# T15 sequence: T14 sequence with K192R
# [30] = target: ALX3 (Homo sapiens, UniProt O95076 139-225, N203Q)
# Chain of ALX3 (Homo sapiens, UniProt O95076 139-225, N203Q) (O95076 139-225 N203Q): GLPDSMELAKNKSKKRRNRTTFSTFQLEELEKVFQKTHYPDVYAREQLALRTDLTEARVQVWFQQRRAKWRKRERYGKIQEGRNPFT
# [31] = target: T16, PAX4 (Homo sapiens, UniProt O43316 9-242, R200Q)
# T16 sequence: T14 sequence with K192Q
# [32] = target: T17, PAX4 (Homo sapiens, UniProt O43316 9-242, F177V)
# T17 sequence: T14 sequence with F169V, K192R
# [33] = target: ALX3 (Homo sapiens, UniProt O95076 139-225)
# Chain of ALX3 (Homo sapiens, UniProt O95076 139-225) (O95076 139-225): as the sequence (O95076 139-225 N203Q) above, with Q65N counted along it
# [34] = target: T18, PAX4 (Homo sapiens, UniProt O43316 9-242, F177Y)
# T18 sequence: T14 sequence with F169Y, K192R
# [35] = target: ALX3 (Homo sapiens, UniProt O95076 139-225, L168Q)
# Chain of ALX3 (Homo sapiens, UniProt O95076 139-225, L168Q) (O95076 139-225 L168Q): as the sequence (O95076 139-225 N203Q) above, with L30Q, Q65N counted along it
# [36] = target: ALX3 (Homo sapiens, UniProt O95076 139-225, L168V)
# Chain of ALX3 (Homo sapiens, UniProt O95076 139-225, L168V) (O95076 139-225 L168V): as the sequence (O95076 139-225 N203Q) above, with L30V, Q65N counted along it
# [37] = target: T19, PAX4 (Homo sapiens, UniProt O43316 9-242, R227W)
# T19 sequence: T14 sequence with K192R, R219W
# [38] = target: ALX3 (Homo sapiens, UniProt O95076 139-225, N203S)
# Chain of ALX3 (Homo sapiens, UniProt O95076 139-225, N203S) (O95076 139-225 N203S): as the sequence (O95076 139-225 N203Q) above, with Q65S counted along it
# Chain of CRX (Homo sapiens, UniProt O43186 26-111) (O43186 26-111): as the sequence (O43186 26-111 E42D) above, with D17E counted along it
sequence,measurement,setting,value
CCCTGATC,binding signal,[1],"10.2 upbm affinity estimate (log intensity, higher = more binding, comparable within an allelic series)"
same,binding signal,[2],"10.2 upbm affinity estimate (log intensity, higher = more binding, comparable within an allelic series)"
same,binding signal,[3],"9.63 upbm affinity estimate (log intensity, higher = more binding, comparable within an allelic series)"
same,binding signal,[4],"10.2 upbm affinity estimate (log intensity, higher = more binding, comparable within an allelic series)"
same,binding signal,[5],"9.31 upbm affinity estimate (log intensity, higher = more binding, comparable within an allelic series)"
same,binding signal,[6],"9.69 upbm affinity estimate (log intensity, higher = more binding, comparable within an allelic series)"
same,binding signal,[7],"10.3 upbm affinity estimate (log intensity, higher = more binding, comparable within an allelic series)"
same,binding signal,[8],"10.4 upbm affinity estimate (log intensity, higher = more binding, comparable within an allelic series)"
same,binding signal,[9],"10 upbm affinity estimate (log intensity, higher = more binding, comparable within an allelic series)"
same,binding signal,[10],"10.2 upbm affinity estimate (log intensity, higher = more binding, comparable within an allelic series)"
AGACTATC,binding signal,[1],"9.61 upbm affinity estimate (log intensity, higher = more binding, comparable within an allelic series)"
same,binding signal,[2],"10.2 upbm affinity estimate (log intensity, higher = more binding, comparable within an allelic series)"
same,binding signal,[3],"9.83 upbm affinity estimate (log intensity, higher = more binding, comparable within an allelic series)"
same,binding signal,[4],"10.2 upbm affinity estimate (log intensity, higher = more binding, comparable within an allelic series)"
same,binding signal,[5],"9.59 upbm affinity estimate (log intensity, higher = more binding, comparable within an allelic series)"
same,binding signal,[11],"9.99 upbm affinity estimate (log intensity, higher = more binding, comparable within an allelic series)"
same,binding signal,[12],"10.2 upbm affinity estimate (log intensity, higher = more binding, comparable within an allelic series)"
same,binding signal,[7],"10.2 upbm affinity estimate (log intensity, higher = more binding, comparable within an allelic series)"
same,binding signal,[8],"10.4 upbm affinity estimate (log intensity, higher = more binding, comparable within an allelic series)"
same,binding signal,[9],"9.51 upbm affinity estimate (log intensity, higher = more binding, comparable within an allelic series)"
same,binding signal,[13],"10.1 upbm affinity estimate (log intensity, higher = more binding, comparable within an allelic series)"
same,binding signal,[14],"10 upbm affinity estimate (log intensity, higher = more binding, comparable within an allelic series)"
same,binding signal,[10],"10.2 upbm affinity estimate (log intensity, higher = more binding, comparable within an allelic series)"
same,binding signal,[15],"10.1 upbm affinity estimate (log intensity, higher = more binding, comparable within an allelic series)"
same,binding signal,[16],"9.45 upbm affinity estimate (log intensity, higher = more binding, comparable within an allelic series)"
TAACCTTA,binding signal,[1],"9.78 upbm affinity estimate (log intensity, higher = more binding, comparable within an allelic series)"
GACCGACA,binding signal,[1],"8.43 upbm affinity estimate (log intensity, higher = more binding, comparable within an allelic series)"
same,binding signal,[17],"8.51 upbm affinity estimate (log intensity, higher = more binding, comparable within an allelic series)"
same,binding signal,[9],"8.36 upbm affinity estimate (log intensity, higher = more binding, comparable within an allelic series)"
same,binding signal,[18],"8.57 upbm affinity estimate (log intensity, higher = more binding, comparable within an allelic series)"
same,binding signal,[16],"8.31 upbm affinity estimate (log intensity, higher = more binding, comparable within an allelic series)"
GGGGCCCC,binding signal,[1],"8.9 upbm affinity estimate (log intensity, higher = more binding, comparable within an allelic series)"
same,binding signal,[19],"8.67 upbm affinity estimate (log intensity, higher = more binding, comparable within an allelic series)"
same,binding signal,[2],"9.09 upbm affinity estimate (log intensity, higher = more binding, comparable within an allelic series)"
same,binding signal,[3],"8.85 upbm affinity estimate (log intensity, higher = more binding, comparable within an allelic series)"
same,binding signal,[20],"8.29 upbm affinity estimate (log intensity, higher = more binding, comparable within an allelic series)"
same,binding signal,[4],"9 upbm affinity estimate (log intensity, higher = more binding, comparable within an allelic series)"
same,binding signal,[5],"8.87 upbm affinity estimate (log intensity, higher = more binding, comparable within an allelic series)"
same,binding signal,[11],"8.88 upbm affinity estimate (log intensity, higher = more binding, comparable within an allelic series)"
same,binding signal,[12],"8.91 upbm affinity estimate (log intensity, higher = more binding, comparable within an allelic series)"
same,binding signal,[6],"8.93 upbm affinity estimate (log intensity, higher = more binding, comparable within an allelic series)"
same,binding signal,[21],"8.44 upbm affinity estimate (log intensity, higher = more binding, comparable within an allelic series)"
same,binding signal,[7],"8.95 upbm affinity estimate (log intensity, higher = more binding, comparable within an allelic series)"
same,binding signal,[22],"7.49 upbm affinity estimate (log intensity, higher = more binding, comparable within an allelic series)"
same,binding signal,[23],"8.5 upbm affinity estimate (log intensity, higher = more binding, comparable within an allelic series)"
same,binding signal,[8],"9.06 upbm affinity estimate (log intensity, higher = more binding, comparable within an allelic series)"
same,binding signal,[9],"8.69 upbm affinity estimate (log intensity, higher = more binding, comparable within an allelic series)"
same,binding signal,[13],"9.03 upbm affinity estimate (log intensity, higher = more binding, comparable within an allelic series)"
same,binding signal,[24],"10.2 upbm affinity estimate (log intensity, higher = more binding, comparable within an allelic series)"
same,binding signal,[14],"8.99 upbm affinity estimate (log intensity, higher = more binding, comparable within an allelic series)"
same,binding signal,[10],"8.93 upbm affinity estimate (log intensity, higher = more binding, comparable within an allelic series)"
same,binding signal,[15],"8.97 upbm affinity estimate (log intensity, higher = more binding, comparable within an allelic series)"
same,binding signal,[25],"8.63 upbm affinity estimate (log intensity, higher = more binding, comparable within an allelic series)"
same,binding signal,[26],"10.5 upbm affinity estimate (log intensity, higher = more binding, comparable within an allelic series)"
same,binding signal,[16],"8.38 upbm affinity estimate (log intensity, higher = more binding, comparable within an allelic series)"
same,binding signal,[27],"7.38 upbm affinity estimate (log intensity, higher = more binding, comparable within an allelic series)"
GCAGCTGC,binding signal,[1],"8.45 upbm affinity estimate (log intensity, higher = more binding, comparable within an allelic series)"
same,binding signal,[2],"9.09 upbm affinity estimate (log intensity, higher = more binding, comparable within an allelic series)"
same,binding signal,[3],"9.05 upbm affinity estimate (log intensity, higher = more binding, comparable within an allelic series)"
same,binding signal,[20],"7.95 upbm affinity estimate (log intensity, higher = more binding, comparable within an allelic series)"
same,binding signal,[28],"8.99 upbm affinity estimate (log intensity, higher = more binding, comparable within an allelic series)"
same,binding signal,[4],"9.04 upbm affinity estimate (log intensity, higher = more binding, comparable within an allelic series)"
same,binding signal,[5],"9.02 upbm affinity estimate (log intensity, higher = more binding, comparable within an allelic series)"
same,binding signal,[29],"9.1 upbm affinity estimate (log intensity, higher = more binding, comparable within an allelic series)"
same,binding signal,[11],"9.06 upbm affinity estimate (log intensity, higher = more binding, comparable within an allelic series)"
same,binding signal,[12],"9.14 upbm affinity estimate (log intensity, higher = more binding, comparable within an allelic series)"
same,binding signal,[6],"9.05 upbm affinity estimate (log intensity, higher = more binding, comparable within an allelic series)"
same,binding signal,[21],"8.23 upbm affinity estimate (log intensity, higher = more binding, comparable within an allelic series)"
same,binding signal,[7],"9.04 upbm affinity estimate (log intensity, higher = more binding, comparable within an allelic series)"
same,binding signal,[22],"7.31 upbm affinity estimate (log intensity, higher = more binding, comparable within an allelic series)"
same,binding signal,[8],"9.1 upbm affinity estimate (log intensity, higher = more binding, comparable within an allelic series)"
same,binding signal,[9],"8.55 upbm affinity estimate (log intensity, higher = more binding, comparable within an allelic series)"
same,binding signal,[30],"7.82 upbm affinity estimate (log intensity, higher = more binding, comparable within an allelic series)"
same,binding signal,[13],"9.05 upbm affinity estimate (log intensity, higher = more binding, comparable within an allelic series)"
same,binding signal,[31],"9.09 upbm affinity estimate (log intensity, higher = more binding, comparable within an allelic series)"
same,binding signal,[24],"10.3 upbm affinity estimate (log intensity, higher = more binding, comparable within an allelic series)"
same,binding signal,[32],"9.27 upbm affinity estimate (log intensity, higher = more binding, comparable within an allelic series)"
same,binding signal,[14],"9.06 upbm affinity estimate (log intensity, higher = more binding, comparable within an allelic series)"
same,binding signal,[33],"7.63 upbm affinity estimate (log intensity, higher = more binding, comparable within an allelic series)"
same,binding signal,[34],"9.13 upbm affinity estimate (log intensity, higher = more binding, comparable within an allelic series)"
same,binding signal,[10],"9.1 upbm affinity estimate (log intensity, higher = more binding, comparable within an allelic series)"
same,binding signal,[35],"7.75 upbm affinity estimate (log intensity, higher = more binding, comparable within an allelic series)"
same,binding signal,[15],"9.05 upbm affinity estimate (log intensity, higher = more binding, comparable within an allelic series)"
same,binding signal,[36],"7.78 upbm affinity estimate (log intensity, higher = more binding, comparable within an allelic series)"
same,binding signal,[37],"9.34 upbm affinity estimate (log intensity, higher = more binding, comparable within an allelic series)"
same,binding signal,[26],"10.3 upbm affinity estimate (log intensity, higher = more binding, comparable within an allelic series)"
same,binding signal,[16],"8.5 upbm affinity estimate (log intensity, higher = more binding, comparable within an allelic series)"
same,binding signal,[38],"7.82 upbm affinity estimate (log intensity, higher = more binding, comparable within an allelic series)"
same,binding signal,[27],"7.36 upbm affinity estimate (log intensity, higher = more binding, comparable within an allelic series)"
